Activity calls are given as the source filed them.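 The calls were made as follows, unless noted: active = visually confirmed hit in the image check and inhibition above 20%; inconclusive = visually confirmed hit but inhibition not above 20%; inactive = no visual hit in the image check.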

A short description of one experiment: inhibitors of TNFa-induced NFkB p65 translocation, primary screen, imaging, HUVEC, MLSMR starter and 10KST1 sets (AID 438;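 active = inhibition above 20% together with a positive visual image hit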;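 also: compound added about 3h40 before a 20 min TNFalpha stimulation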;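 as to inhibition: signal is the nuclear over cytoplasmic p65 intensity ratio per well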). The following applies: HUVEC TNFa-induced p65 nuclear translocation; cell count: measured here: nuclei count (cytotoxicity indicator), at 2.08 µM; inhibition: at 2 µM, stronger effect = higher value, 0% TNFa-plus-vehicle, 100% no-TNFa wells.
Take `CNc1oc(-c2ccc(Cl)cc2)nc1C#N`: the cell count came out at 444 and the inhibition is -4.2% (inactive).
As for `O=C(CNC1=NCCC1)c1ccc2c(c1)OCCO2`, the cell count came out at 488 and the inhibition is -10.2% (inactive).
Taken in the same sequence, the figures for `COc1ccc(CNC(=O)c2c(C)cc(=O)oc2C)cc1OC` were 446 and 1.8% (inactive).
Taken in the same sequence, the figures for `C=CCOn1c(=O)c(-c2cc3ccccc3o2)[n+]([O-])c2ccccc21` were 536 and -1.4% (inactive).
Taken in the same sequence, the figures for `COC(=O)c1ccn(C(=O)c2ccc(Cl)cc2)n1` were 646 and -1.4% (inactive).
As to `c1ccc(OCc2nn3c(C4CCCCC4)nnc3s2)cc1`, the inhibition is -8.1% (inactive) and the cell count was found to be 633.
Taken in the same sequence, the figures for `CC(C)Cc1nc(N2CCN(C(=O)C(C)C)CC2)c(C#N)c2c1CCC2` were 1% (inactive) and 541.
Taken in the same sequence, the figures for `COC(=O)c1sccc1NC(=O)c1c(C)cc(=O)oc1C` were 2.4% (inactive) and 553.
Taken in the same sequence, the figures for `Cc1ccc(S(=O)(=O)N2CCC(N3CCCCCC3)CC2)cc1` were -31.4% (inactive) and 449.
As for `COc1ccc(C2=Nn3c(nnc3-c3cccnc3)SC2)cc1OC`, the cell count is 614 and the inhibition is -5.8% (inactive).
Taken in the same sequence, the figures for `CCCCOc1ccc(CN(C)c2ncnc(N)n2)cc1` were 657 and -1.7% (inactive).
Taken in the same sequence, the figures for `CCCCCCc1cc2cc(-c3nnc(-c4ccccc4O)o3)c(=O)oc2cc1O` were 473 and -2.3% (inactive).
The like results for `CC(=O)Nc1cccc(NC(=O)CSc2nc(C)c(C)c(C)c2C#N)c1` were, in that order, 546 and -8.2% (inactive).
For the compound `Cc1cc(=O)oc2cc(OCCSCCN3CCOCC3)ccc12`, the cell count worked out at 382 and the inhibition was -4.7% (inactive).
As to `COc1ccccc1C(CC(=O)Nc1nccs1)c1ccco1` (stereo not given), the inhibition is -14.3% (inactive) and the cell count is 354.
Taken in the same sequence, the figures for `CCC1(C)Cc2ccccc2-c2nc(NCCO)n(-c3ccccc3)c(=O)c21` (stereo not given) were 0.9% (inactive) and 467.
The like results for `CC1(C)Cc2c(sc3c4nnnn4c4nnnn4c23)CO1` were, in that order, -12.5% (inactive) and 634.
The like results for `CC(C)CN1C(=O)NC(NC(=O)c2cccnc2)(C(F)(F)F)C1=O` (stereo not given) were, in that order, -2.8% (inactive) and 488.
Take `CCOC(=O)C(C)Oc1nc(Oc2ccccc2)nc(N(C)C)n1` (stereo not given): the cell count stood at 645 and the inhibition was -4.1% (inactive).
As to `CC1(C)Cc2nc(N)c(C(=O)NCCO)cc2CO1`, the inhibition is -10.5% (inactive) and the cell count was found to be 668.
Taken in the same sequence, the figures for `COc1ccc(Cn2c(O)cc(=O)[nH]c2=O)cc1` were -0.7% (inactive) and 518.
The like results for `CC(C(=O)N1CCOCC1)N1C(=O)c2ccccc2C1=O` (stereo not given) were, in that order, -3% (inactive) and 306.
The like results for `COC(=O)CSc1nc(N)c2c3c(sc2n1)CCCC3` were, in that order, -10.6% (inactive) and 627.
Turning to `N#Cc1c(-c2ccco2)cc(C2CC2)nc1N`, the cell count amounted to 528 and the inhibition is -3.5% (inactive).
Take `CC1(C)Cc2c(C#N)c(N3CCOCC3)nc(-c3ccccc3)c2CO1`: the cell count amounted to 600 and the inhibition was -14.3% (inactive).
Taken in the same sequence, the figures for `CC(=O)Nc1cnc2ccccc2n1` were 626 and -12.5% (inactive).
Taken in the same sequence, the figures for `COc1ccc(OCC(=O)N2CCN(C(=O)c3cccc4ccccc34)CC2)cc1` were 413 and -2.6% (inactive).
The like results for `CC(C)CC(=O)Nc1ccccc1N1CCCC1` were, in that order, 269 and 3.1% (inactive).
With `CCCNC(=O)N(C)c1nncnc1C(=O)NC`, the inhibition was -20.4% (inactive) and the cell count turned out to be 503.
For `N#CC1(P(=O)(c2ccccc2)c2ccccc2)CC1`, the cell count is 481 and the inhibition was -10.9% (inactive).
The like results for `Cc1nc(Nc2ncc3c(n2)CC(C)(C)CC3=O)nc2ccccc12` were, in that order, 532 and -10.9% (inactive).
For the compound `O=c1c(F)cn(C2CCCO2)c(=O)n1Cc1ccccc1Cl` (stereo not given), the cell count is 614 and the inhibition is 1.6% (inactive).
The like results for `CCC(=O)Nc1cc(-c2nn(C)c(=O)c3ccccc23)ccc1N1CCCCC1` were, in that order, 527 and -10.5% (inactive).
The like results for `O=c1[nH]c(=O)n(Cc2ccco2)c2c1C(C(F)(F)F)(C(F)(F)F)N=C(c1ccco1)N2` were, in that order, 505 and -2.5% (inactive).
The like results for `Cn1c(=O)n(C)c2cc(C(=O)c3ccccc3)ccc21` were, in that order, 534 and -14.4% (inactive).
`N#Cc1nc(-c2ccc(Cl)cc2)oc1N1CCCCC1`: the cell count was 424 and the inhibition was -5.8% (inactive).
Taken in the same sequence, the figures for `Cc1cc(=O)oc(C)c1C(=O)NCCNC(=O)c1c(C)cc(=O)oc1C` were 496 and -5.9% (inactive).
The like results for `CCCCNC(=O)N1CCOCCOCCN(C(=O)NCCCC)CCOCC1` were, in that order, 524 and -14.1% (inactive).
The like results for `CCN(CC)c1ccc2cc(C(=O)Nc3ccccn3)c(=O)oc2c1` were, in that order, 384 and -12% (inactive).
For `CCN1CC2=C(OC(N)=C(C#N)C2c2ccccc2)/C(=C\c2ccccc2)C1` (stereo not given), the inhibition was -6.9% (inactive) and the cell count was determined as 489.

A further experiment in a line: endothelial E-selectin expression blockers – imaging, HUVEC, immunofluorescence, MLSMR starter and 10KST1 sets, primary screen (AID 487).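 As to inhibition: signal is fraction of cell area covered by stained E-selectin grains.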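 As to nuclei count: 100% = median nuclei count of all wells on the same plate.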 Particulars: HUVEC TNFalpha-induced E-selectin immunofluorescence imaging, at 2 µM; inhibition: stronger effect = higher value; nuclei count: measured here: cell number, toxicity.
Turning to `CNc1oc(-c2ccc(Cl)cc2)nc1C#N`, the inhibition is -114% (inactive) and the nuclei count is 169%.
The like results for `O=C(CNC1=NCCC1)c1ccc2c(c1)OCCO2` were, in that order, -73% (inactive) and 161%.
As for `COc1ccc(CNC(=O)c2c(C)cc(=O)oc2C)cc1OC`, the inhibition was -121% (inactive) and the nuclei count stood at 167%.
The like results for `C=CCOn1c(=O)c(-c2cc3ccccc3o2)[n+]([O-])c2ccccc21` were, in that order, -41.6% (inactive) and 144%.
As to `COC(=O)c1ccn(C(=O)c2ccc(Cl)cc2)n1`, the nuclei count stood at 147% and the inhibition is -13.4% (inactive).
The like results for `c1ccc(OCc2nn3c(C4CCCCC4)nnc3s2)cc1` were, in that order, 167% and -110% (inactive).
As for `CC(C)Cc1nc(N2CCN(C(=O)C(C)C)CC2)c(C#N)c2c1CCC2`, the nuclei count is 141% and the inhibition was -148% (inactive).
As to `COC(=O)c1sccc1NC(=O)c1c(C)cc(=O)oc1C`, the inhibition was -142% (inactive) and the nuclei count is 138%.
The like results for `Cc1ccc(S(=O)(=O)N2CCC(N3CCCCCC3)CC2)cc1` were, in that order, -231% (inactive) and 163%.
For the compound `COc1ccc(C2=Nn3c(nnc3-c3cccnc3)SC2)cc1OC`, the inhibition was -109% (inactive) and the nuclei count worked out at 152%.
With `CCCCOc1ccc(CN(C)c2ncnc(N)n2)cc1`, the nuclei count came to 180% and the inhibition is -51.5% (inactive).
The like results for `CCCCCCc1cc2cc(-c3nnc(-c4ccccc4O)o3)c(=O)oc2cc1O` were, in that order, 122% and -99.6% (inactive).
The like results for `CC(=O)Nc1cccc(NC(=O)CSc2nc(C)c(C)c(C)c2C#N)c1` were, in that order, 174% and 28% (inactive).
Taken in the same sequence, the figures for `Cc1cc(=O)oc2cc(OCCSCCN3CCOCC3)ccc12` were 162% and -171% (inactive).
On to `COc1ccccc1C(CC(=O)Nc1nccs1)c1ccco1` (stereo not given), for which the inhibition was -98.9% (inactive) and the nuclei count turned out to be 155%.
The like results for `CCC1(C)Cc2ccccc2-c2nc(NCCO)n(-c3ccccc3)c(=O)c21` (stereo not given) were, in that order, -104% (inactive) and 137%.
Regarding `CC1(C)Cc2c(sc3c4nnnn4c4nnnn4c23)CO1`, the nuclei count was found to be 164% and the inhibition is -30.9% (inactive).
The like results for `CC(C)CN1C(=O)NC(NC(=O)c2cccnc2)(C(F)(F)F)C1=O` (stereo not given) were, in that order, 130% and -106% (inactive).
Taken in the same sequence, the figures for `CCOC(=O)C(C)Oc1nc(Oc2ccccc2)nc(N(C)C)n1` (stereo not given) were 183% and -25.5% (inactive).
The like results for `CC1(C)Cc2nc(N)c(C(=O)NCCO)cc2CO1` were, in that order, 184% and 15.2% (inactive).
Turning to `COc1ccc(Cn2c(O)cc(=O)[nH]c2=O)cc1`, the inhibition was -49.2% (inactive) and the nuclei count turned out to be 94%.
The like results for `CC(C(=O)N1CCOCC1)N1C(=O)c2ccccc2C1=O` (stereo not given) were, in that order, -45.1% (inactive) and 96%.
The like results for `COC(=O)CSc1nc(N)c2c3c(sc2n1)CCCC3` were, in that order, -9.7% (inactive) and 172%.
As to `N#Cc1c(-c2ccco2)cc(C2CC2)nc1N`, the nuclei count was 107% and the inhibition was -51.8% (inactive).
The like results for `CC1(C)Cc2c(C#N)c(N3CCOCC3)nc(-c3ccccc3)c2CO1` were, in that order, 109% and -25.8% (inactive).
On to `CC(=O)Nc1cnc2ccccc2n1`, for which the inhibition was 17.9% (inactive) and the nuclei count was 160%.
The like results for `COc1ccc(OCC(=O)N2CCN(C(=O)c3cccc4ccccc34)CC2)cc1` were, in that order, -293% (inactive) and 133%.
The like results for `CC(C)CC(=O)Nc1ccccc1N1CCCC1` were, in that order, -24.3% (inactive) and 101%.
Turning to `CCCNC(=O)N(C)c1nncnc1C(=O)NC`, the inhibition was -13.3% (inactive) and the nuclei count stood at 99.4%.
Taken in the same sequence, the figures for `N#CC1(P(=O)(c2ccccc2)c2ccccc2)CC1` were -110% (inactive) and 143%.
In the case of `Cc1nc(Nc2ncc3c(n2)CC(C)(C)CC3=O)nc2ccccc12`, the nuclei count turned out to be 195% and the inhibition was -13% (inactive).
Taken in the same sequence, the figures for `O=c1c(F)cn(C2CCCO2)c(=O)n1Cc1ccccc1Cl` (stereo not given) were 203% and 11.4% (inactive).
Taken in the same sequence, the figures for `CCC(=O)Nc1cc(-c2nn(C)c(=O)c3ccccc23)ccc1N1CCCCC1` were 161% and -20.7% (inactive).
The like results for `O=c1[nH]c(=O)n(Cc2ccco2)c2c1C(C(F)(F)F)(C(F)(F)F)N=C(c1ccco1)N2` were, in that order, 132% and -212% (inactive).
For the compound `Cn1c(=O)n(C)c2cc(C(=O)c3ccccc3)ccc21`, the inhibition is 24.3% (inactive) and the nuclei count was 180%.
The like results for `N#Cc1nc(-c2ccc(Cl)cc2)oc1N1CCCCC1` were, in that order, -41.2% (inactive) and 138%.
As to `Cc1cc(=O)oc(C)c1C(=O)NCCNC(=O)c1c(C)cc(=O)oc1C`, the nuclei count was found to be 140% and the inhibition was -127% (inactive).
For the compound `CCCCNC(=O)N1CCOCCOCCN(C(=O)NCCCC)CCOCC1`, the nuclei count was 138% and the inhibition is -164% (inactive).
Taken in the same sequence, the figures for `CCN(CC)c1ccc2cc(C(=O)Nc3ccccn3)c(=O)oc2c1` were 80.2% and 0.4% (inactive).
Taken in the same sequence, the figures for `CCN1CC2=C(OC(N)=C(C#N)C2c2ccccc2)/C(=C\c2ccccc2)C1` (stereo not given) were 174% and -190% (inactive).

(Values after PubChem BioAssay.)
